Here are results for seven molecules from PubChem BioAssay (NCI).

Each structure is given as a SMILES string. This is part of a sample that, as a whole, favours compounds with a hit. Of some 83,000 tested, about 20% had one in any assay.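 Interpretation: 100, growth as untreated; towards 0, rising growth inhibition; 0, no net growth; 0 to -100, cell death. Compounds scoring below 10 were considered active.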 A number with no mark means an inactive call. Active and inactive are the calls of the source.

Among the test systems are DU-145 prostate; K-562 leukemia; MALME-3M melanoma; MDA-MB-231 breast; RXF 393 renal; SF-268 CNS; SF-295 CNS; SF-539 CNS; UACC-257 melanoma; M14 melanoma; HCT-15 colon; HT29 colon; SNB-75 CNS; SNB-19 CNS; U251 CNS; PC-3 prostate; SK-MEL-5 melanoma; UACC-62 melanoma; LOX IMVI melanoma; SK-MEL-28 melanoma.
Common to all, as to experiment: NCI-60 one-dose screen, 48 h (100 = growth as untreated, 0 = no growth, -100 = all killed)
Common to all, as to conditions: 10 µM unless noted

Regarding `Cc1c(CC(=S)N2CCOCC2)nnn1-c1cccc(C(F)(F)F)c1`, the growth with DU-145 prostate is 111%; in the assay on K-562 leukemia, 100%; in the assay with MALME-3M melanoma, 104%; with MDA-MB-231 breast, 107%; in the assay on RXF 393 renal, 108%; in the assay with SF-268 CNS, 97.7%. Besides, the growth in the assay on SF-295 CNS is 109%; in the assay with SF-539 CNS, 95.1%; in the assay on UACC-257 melanoma it was 105%; with M14 melanoma it was 100%; with HCT-15 colon, 104%; in the assay with HT29 colon, 101%. For the same molecule, the growth in the assay on SNB-75 CNS is 92.3%; in the assay with SNB-19 CNS, 106%; with U251 CNS, 95.4%; in the assay on PC-3 prostate, 99%; in the assay on SK-MEL-5 melanoma it was 99.8%; in the assay with UACC-62 melanoma, 101%. Further, the growth with LOX IMVI melanoma was 98.2%; in the assay on SK-MEL-28 melanoma, 113%.

Consider `COc1ccc(-c2nn(-c3ccccc3)cc2/C=C/C(=O)NNC(=O)Nc2ccc(C)cc2)cc1`, for which the growth in the assay with DU-145 prostate is 108%; in the assay on K-562 leukemia it was 78.3%; in the assay with MALME-3M melanoma it was 91.8%; in the assay with MDA-MB-231 breast, 83.5%; in the assay with RXF 393 renal, 109%; in the assay on SF-268 CNS, 102%. Moreover, the growth in the assay on SF-295 CNS was 99%; in the assay on SF-539 CNS, 101%; in the assay on UACC-257 melanoma it was 95.7%; in the assay with M14 melanoma, 94.1%; in the assay on HCT-15 colon, 97.1%; in the assay on HT29 colon it was 101%. Also, the growth in the assay on SNB-75 CNS was 96.5%; with SNB-19 CNS, 88.5%; in the assay on U251 CNS, 94.3%; in the assay on PC-3 prostate it was 89.6%; in the assay on SK-MEL-5 melanoma, 96.5%; in the assay on UACC-62 melanoma it was 89.3%. Further, the figures for the growth with LOX IMVI melanoma and with SK-MEL-28 melanoma were 97.6% and 115%, respectively.

On to `COc1ccc(C2=CC(c3cc(OC)c(OC)c(OC)c3)n3ncnc3N2)cc1` (stereo not given), for which the growth in the assay with DU-145 prostate is -24.7% (active); with K-562 leukemia, 9.56% (active); with MALME-3M melanoma, 75.8%; in the assay on MDA-MB-231 breast it was 8.42% (active); in the assay with RXF 393 renal, 71.1%; in the assay with SF-268 CNS, 31.4%. Also, the growth in the assay with SF-295 CNS is 13.5%; in the assay on SF-539 CNS, -1.69% (active); with UACC-257 melanoma, 56.5%; in the assay with M14 melanoma it was -2.18% (active); in the assay on HCT-15 colon, 14.5%; in the assay with HT29 colon, 1.66% (active). Moreover, the growth is 40.4% with SNB-75 CNS; 36% in the assay on SNB-19 CNS; 6.34% (active) in the assay with U251 CNS; 21.7% in the assay with PC-3 prostate; 1.68% (active) in the assay with SK-MEL-5 melanoma; 51.9% in the assay with UACC-62 melanoma. The figures for the growth in the assay with LOX IMVI melanoma and in the assay with SK-MEL-28 melanoma were 22.2% and 54.3%, respectively.

Take `C#CC#CC#CC#CC#CC#CC#CC#CCC1OC[C@H](COC(=O)O[C@@H](C(=O)O[C@H]2C[C@@]3(O)[C@@H](OC(=O)c4ccccc4)[C@@H]4[C@]5(OC(C)=O)CO[C@@H]5C[C@H](O)[C@@]4(C)C(=O)[C@H](OC(C)=O)C(=C2C)C3(C)C)[C@@H](NC(=O)c2ccccc2)c2ccccc2)O1` (stereo not given in full): the growth in the assay with DU-145 prostate was 17.3%; in the assay on K-562 leukemia it was 15.5%; in the assay on MALME-3M melanoma, 47.2%; in the assay on MDA-MB-231 breast it was 35.3%; in the assay on RXF 393 renal, -2.06% (active); with SF-268 CNS, 45.9%. For the same molecule, the growth was 15.2% in the assay with SF-295 CNS; 8.47% (active) with SF-539 CNS; 64.9% in the assay on UACC-257 melanoma; 1.84% (active) with M14 melanoma; 88% with HCT-15 colon; 7.52% (active) in the assay with HT29 colon. Moreover, the growth in the assay on SNB-75 CNS is 7.72% (active); with SNB-19 CNS it was 27.9%; in the assay on U251 CNS, 26.2%; in the assay on PC-3 prostate it was 23.2%; in the assay with SK-MEL-5 melanoma it was 31.6%; in the assay on UACC-62 melanoma, 28.3%. Also, the growth with LOX IMVI melanoma is 29.6%; with SK-MEL-28 melanoma, 53.6%.

As for `COC(=O)CCC/C=C\C[C@H]1C=CC(=O)/C1=C/C[C@@H](O)C/C=C\CC(F)(F)F`, the growth was 24.9% in the assay with DU-145 prostate; 6.69% (active) in the assay with K-562 leukemia; 10.2% in the assay on MALME-3M melanoma; 8.26% (active) in the assay on MDA-MB-231 breast; -5.41% (active) in the assay with RXF 393 renal; 17.6% with SF-268 CNS. Also, the growth with SF-295 CNS is -1.18% (active); with SF-539 CNS, 17.8%; with UACC-257 melanoma, -15.6% (active); in the assay on M14 melanoma, -16.8% (active); in the assay with HCT-15 colon, -18.5% (active); in the assay on HT29 colon it was -42.6% (active). Also, the growth is 68.3% in the assay on SNB-75 CNS; 33.7% with SNB-19 CNS; -69.1% (active) with U251 CNS; -16.2% (active) in the assay on PC-3 prostate; -89.7% (active) with SK-MEL-5 melanoma; -37.2% (active) in the assay with UACC-62 melanoma. Further, the growth in the assay with LOX IMVI melanoma is -82.7% (active); in the assay with SK-MEL-28 melanoma, -25.5% (active).

`C[C@H](CCCC(=O)NCC#CCN1CCN(C)CC1)[C@H]1CC[C@H]2[C@@H]3CC[C@@H]4CC(=O)CC[C@]4(C)[C@H]3CC[C@]12C`: the growth was 102% in the assay with DU-145 prostate; 57.9% in the assay on K-562 leukemia; 65.7% in the assay with MALME-3M melanoma; 102% with MDA-MB-231 breast; 86.3% in the assay with RXF 393 renal; 95.5% in the assay with SF-268 CNS. In addition, the growth in the assay with SF-295 CNS was 106%; with SF-539 CNS it was 78.6%; in the assay with UACC-257 melanoma, 96.3%; in the assay with M14 melanoma, 85.1%; with HCT-15 colon it was 78.6%; in the assay with HT29 colon it was 32.2%. Besides, the growth is 89.8% in the assay with SNB-75 CNS; 102% in the assay with SNB-19 CNS; 88% in the assay with U251 CNS; 77.1% in the assay with PC-3 prostate; 90.7% in the assay with SK-MEL-5 melanoma; 97.7% in the assay on UACC-62 melanoma. The growth in the assay on LOX IMVI melanoma was 86.7%; with SK-MEL-28 melanoma it was 89.3%.

Consider `Cn1cc(-c2nn3cc(-c4cccs4)nc3s2)c2cc(F)ccc21`, for which the growth is 51.1% with DU-145 prostate; 15.5% in the assay on K-562 leukemia; 21.2% in the assay on MALME-3M melanoma; 34.5% in the assay on MDA-MB-231 breast; 64.4% in the assay with RXF 393 renal; 45.2% in the assay with SF-268 CNS. Also, the growth with SF-295 CNS is 28.2%; in the assay with SF-539 CNS it was 24.3%; in the assay on UACC-257 melanoma, 63.4%; with M14 melanoma it was 6.34% (active); in the assay on HCT-15 colon, 23.5%; with HT29 colon, 7.69% (active). For the same molecule, the growth with SNB-75 CNS was 11.9%; in the assay with SNB-19 CNS it was 32.1%; in the assay on U251 CNS it was 26%; in the assay with PC-3 prostate, 45.2%; in the assay on SK-MEL-5 melanoma, 29.3%; in the assay with UACC-62 melanoma it was 33.1%. Further, the growth in the assay with LOX IMVI melanoma was 35.4%; in the assay on SK-MEL-28 melanoma it was 49.7%.
